Screen size: about 52,000 compounds; about 4,300 (8.3%) were called active. Shown is part of a subset that was picked to be rich in actives. A number with no mark means an inactive call. Cut-off read from the data, not from the text of the source: active = survival mostly below about 52% (no sharp cut-off); inactive = mostly above about 56%.

The subject of the experiment is DeltatarO mutant. Put plainly: S. aureus survival, RN4220 and DeltatarO strains – OD600, teichoic acid synthesis inhibitors, primary screen (AID 463173). Particulars: S. aureus RN4220 wild type/DeltatarO growth, OD600, 18 h, stronger effect = lower value, screened at 18.75 µg/mL (by protocol).
Turning to `Cc1cccc(C)c1NC(=O)Nc1csc2c1CCCC2`, the survival is 78%.

For the molecule `CCOc1ccc(N(C(=O)c2ccc(C)cc2)S(=O)(=O)c2ccc3c(c2)n(C)c(=O)n3C)cc1`, the survival was 45%.

For the molecule `COC(=O)CN(C#N)c1nc(C)cc(C)n1`, the survival was 94%.

For `Cc1ccc(CNC(=O)C(C)n2ccc3cc(S(=O)(=O)N4CCCC4)ccc32)cc1` (stereo not drawn), the survival was 102%.

As for `CC(=O)Nc1nonc1-c1nnc(SCc2ccc(Cl)cc2)n1C`, the survival is 42% (active).

For the molecule `CCOC(=O)c1ccccc1NC(=O)N1CC(C)Oc2ccc(C)cc21` (stereo not drawn), the survival is 50%.

Regarding `O=C(Nc1c(C(=O)N2CCN(c3ccccc3F)CC2)oc2ccccc12)c1ccccc1F`, the survival was 75%.

On to `COc1ccc(OC)c(CCNC(=O)CCn2c(=O)c3cccn3c3ccc(F)cc32)c1`, for which the survival was 58%.

On to `c1ccc(C2SCCN2c2ccccc2)cc1` (stereo not drawn), for which the survival was 97%.

For `CCn1cc(C(=O)N2CCN(c3ccccc3F)CC2)c(=O)c2cc(S(=O)(=O)N(C)C3CCCCC3)ccc21`, the survival is 79%.

`CCOC(=O)c1ccccc1NC(=O)CSc1nc2ccncc2[nH]1`: the survival was 85%.

Take `CCOc1ccc(NC(=O)c2ccc(F)c(S(=O)(=O)N(CC)Cc3ccccc3)c2)cc1`: the survival is 78%.

With `COc1cc(OC)c(NC(=O)CN2C(=O)CCn3nc(-c4cccn4C)cc32)cc1Cl`, the survival was 90%.

Consider `Cc1ccc(-c2nn(-c3ccc(F)cc3)c3c2cnc2cc(F)c(F)cc23)cc1`, for which the survival is 82%.

Take `CC(Oc1ccccc1)C(=O)Nc1nnc(S(=O)(=O)N2CCCCCC2)s1` (stereo not drawn): the survival is 50%.

On to `CCCc1cnc2c(c1SCC(=O)NCc1ccc(C)cc1)c(=O)n(C)c(=O)n2C`, for which the survival was -4% (active).

As for `Cc1cc(C)cc(-n2ccnc(NCCc3ccccc3)c2=O)c1`, the survival is 101%.

`CCOc1ccc2[nH]c(=O)c(CN(Cc3cccnc3)S(=O)(=O)c3ccccc3)cc2c1`: the survival was 86%.

For the molecule `Cc1cc(C)c2oc(-c3ccc(NC(=O)c4cc(Br)ccc4Cl)cc3)nc2c1`, the survival is 89%.

For the molecule `CCOc1cc(CNCCSc2nnnn2-c2ccccc2)ccc1OC`, the survival was 60%.

For `Cc1ccc(CN2C(=O)CN(C3CCCCCC3)C(=O)C2c2ccc(F)cc2)cc1` (stereo not drawn), the survival is 6% (active).

For the molecule `CCOc1ccc(-c2nonc2NC(=O)c2oc3ccc(Cl)cc3c2C)cc1`, the survival was 64%.

For the molecule `Cc1ccccc1CN1C(=O)c2ccccc2S(=O)c2ccc(C(=O)NCc3ccco3)cc21` (stereo not drawn), the survival was 71%.

For the molecule `CC(C)(C)OC(=O)N1CCC(c2c(C(=O)NCc3ccco3)cnn2-c2ccc(F)cc2F)CC1`, the survival was 83%.

With `COc1cccc(C(c2sc3nc(-c4ccco4)nn3c2O)N2CCCC2)c1` (stereo not drawn), the survival was 71%.

Take `CCN(C(=O)C1CCCN(c2ncnc3c2nc2n3CCCCC2)C1)c1cccc(C)c1` (stereo not drawn): the survival was 75%.

As for `Cc1cc(C)cc(OCC(=O)Nc2nc(-c3ccc(F)cc3)ns2)c1`, the survival is 89%.

`CCOc1ccccc1NC(=O)C(C)Sc1cc(-c2ccccc2)nc(C)n1` (stereo not drawn): the survival was 59%.

As to `CCOc1ccc(-n2c(-c3ccc(OC)cc3)cc3c2CC(C)(C)CC3=O)cc1`, the survival was 15% (active).

With `CCOc1ccc(-n2ccn3c(CC(C)CC(=O)O)nnc3c2=O)cc1` (stereo not drawn), the survival was 182%.

For `CCOc1ccc(CCNC(=O)c2c(C)oc3ncn(C)c(=O)c23)cc1`, the survival is 84%.

Turning to `Cc1ccc(CNC(=O)C2CCCN(c3nc4c(C)cc(C)cc4s3)C2)cc1` (stereo not drawn), the survival is 94%.

Take `Cc1cc2c(cc1S(=O)(=O)N(CCN(C)C)Cc1ccco1)OCC(=O)N2`: the survival is 98%.

Regarding `COc1ccccc1N1CCN(C(=O)c2ccc(Nc3nc4ccccc4n4nnnc34)cc2)CC1`, the survival is 59%.

As for `COc1ccc(NC(=O)C(C)Sc2nc(C)cc(=O)[nH]2)cc1` (stereo not drawn), the survival is 101%.

As to `Cc1ccc2sc(N(Cc3cccnc3)C(=O)CCS(=O)(=O)c3ccccc3)nc2c1C`, the survival was 6% (active).

Take `N#C/C(=C\c1ccc(-c2cc(Cl)ccc2Cl)o1)C(=O)Nc1ccccc1C(=O)O`: the survival is 37% (active).

Regarding `CCC(C)S(=O)(=O)c1oc(-c2cccs2)nc1S(=O)(=O)c1ccccc1` (stereo not drawn), the survival is 53%.

Turning to `CCN(CC)c1ccc(NC(=O)c2ccccc2F)cc1`, the survival was 63% (active).

`CC1=C(C(=O)Nc2ccccc2)C(c2cccnc2)n2nc(SCc3ccccc3Cl)nc2N1` (stereo not drawn): the survival was 179%.

Consider `Cc1c(Cl)cccc1NC(=O)c1cc(-c2ccc3c(c2)OCO3)on1`, for which the survival was 69%.

As to `CCN(CC)c1ccc(NC(=O)CN2C(=O)c3cccnc3Oc3ccccc32)c(C)c1`, the survival was 116%.

In the case of `CCS(=O)(=O)N1CC(=O)N(c2ccc(Cl)cc2)C(C)(C(=O)NC2CCCCC2)C1` (stereo not drawn), the survival was 96%.

Take `O=C(NCCc1ccncc1)Nc1c[nH]c2ccccc2c1=O`: the survival is 89%.

On to `COC(=O)c1scc(-c2ccc(C)cc2)c1S(=O)(=O)N1CCN(c2ccc(OC)cc2)CC1`, for which the survival is 60%.

Consider `Cc1ccccc1OCc1cc(=O)n2c(-c3ccccc3)csc2n1`, for which the survival is 69%.

In the case of `CCc1ccccc1NC(=O)Nc1ccc2snnc2c1`, the survival is 41% (active).

Consider `Cc1ccccc1NS(=O)(=O)c1nnc(NC(=O)c2ccco2)s1`, for which the survival was 88%.

Consider `Cc1cccc(C(=O)Nc2nnc(S(=O)(=O)N3CCOCC3)s2)c1`, for which the survival was 58%.

For the molecule `CCCCN1C(=O)c2[nH]nc(-c3ccccc3O)c2C1c1ccc(OCc2ccccc2)c(OC)c1` (stereo not drawn), the survival is 35% (active).

Consider `CCn1c(NN)nc2sc3c(c2c1=O)CC(C)(C)OC3`, for which the survival is 104%.

Take `Cc1ccccc1CCNC(=O)c1ccc2c(c1)nc1n2CCC(C)C1` (stereo not drawn): the survival was 83%.

Regarding `COCCCn1c(=O)c2sccc2n2c(CCCC(=O)NCc3ccc(F)cc3)nnc12`, the survival is 92%.

In the case of `Cc1cc(C)cc(NC(=O)c2cc(S(=O)(=O)N3CCc4ccccc43)cn2C)c1`, the survival is 63%.

Consider `CCc1cccc(C)c1NC(=O)CN1CCN(Cc2ccccc2Cl)S1(=O)=O`, for which the survival is 126%.

As for `COc1ccc(Nc2oc(-c3ccc(COc4cccc(C)c4)o3)nc2C#N)cc1`, the survival was 109%.

Turning to `COc1ccccc1NC(=O)Cn1c(=O)n(Cc2ccc3c(c2)OCO3)c(=O)c2oc3ccccc3c21`, the survival was 77%.

In the case of `CC(C)c1ccc(NC(=O)c2ccc(F)c(S(=O)(=O)N3CCc4ccccc43)c2)cc1`, the survival was 83%.

Regarding `Cc1cccc(Nc2nc(-c3ccccc3)nc3ccccc23)c1`, the survival is 1% (active).

With `CCN(c1cccc(C)c1)S(=O)(=O)c1nnc(NC(=O)c2cccs2)s1`, the survival is 21% (active).

With `Cc1ccc(NC(=O)Cn2cc(C(=O)C3CC3)c3ccccc32)cc1`, the survival was 148%.

Regarding `COc1ccccc1CNC(=O)C(C)n1ccc2cc(S(=O)(=O)N3CCCC3)ccc21` (stereo not drawn), the survival was 81%.

As to `Cc1ccc(NC(=O)Cn2c(=O)n(Cc3ccc(C(=O)NCc4ccc5c(c4)OCO5)cc3)c(=O)c3ccccc32)cc1`, the survival was 102%.

For `COc1cccc(CNC(=O)c2cc3c(-c4ccccc4F)nn(C)c3s2)c1`, the survival was 59%.

On to `CCOC(=O)c1ccc(NC2=CC(c3ccc(F)cc3)N(c3ccc(C(=O)OCC)cc3)C2=O)cc1` (stereo not drawn), for which the survival is 66%.

Turning to `Cc1cc2c(cc1NS(=O)(=O)c1ccc(Br)cc1)n(C)c(=O)c(=O)n2C`, the survival was 109%.

As to `CCOC(=O)c1c(NC(=O)c2cc(OCC)c(OCC)c(OCC)c2)sc2c1CCCCC2`, the survival is 65%.

In the case of `CCCOc1ccc(C(=O)N(Cc2ccc(Cl)cc2)Cc2ccco2)cc1`, the survival is 50%.

As to `O=C(CCCn1c(=O)c2cccn2c2ccccc21)NCCc1ccc(Cl)cc1`, the survival is 32% (active).

`CCOC(=O)c1c(-c2ccc(C)cc2)csc1NC(=O)c1cc(=O)c2cc(C)ccc2o1`: the survival is 42% (active).

As for `CCOC(=O)Cn1c(=O)n(CC2CCCO2)c2nc(-c3ccccc3)nc(C(N)=O)c21` (stereo not drawn), the survival is 84%.

Take `CCn1c(=O)c2cc(C(=O)Nc3cc(OC)c(OC)c(OC)c3)sc2c2ccccc21`: the survival was 41% (active).

Regarding `CCOc1ccc(NC(=O)Cn2c(=O)n(-c3ccccc3)c(=O)c3ccc(C(=O)NCc4ccc5c(c4)OCO5)cc32)cc1`, the survival was 107%.

For `O=C(c1ccc(CS(=O)c2ccccc2Cl)o1)N1CCN(c2cccc(Cl)c2)CC1` (stereo not drawn), the survival was 51% (active).

On to `CCc1ccc(CNC(=O)c2ccc(CS(=O)(=O)Cc3ccccc3C)o2)cc1`, for which the survival is 79%.

Turning to `CCN(CCCNC(=O)c1cc2cc3ccc(C)cc3nc2s1)c1ccccc1`, the survival is 126%.

Consider `Cc1ccc(C)c(CN2C(=O)c3ccccc3Sc3ccc(C(=O)NCc4ccc5c(c4)OCO5)cc32)c1`, for which the survival was 89%.

For the molecule `O=C(NCCc1nc2ccccc2n1Cc1ccccc1)c1ccco1`, the survival is 113%.

With `CN1C(=O)c2ccccc2Sc2ccc(NC(=O)NCc3ccc(Cl)cc3)cc21`, the survival is 96%.

For the molecule `Cc1oc(-c2ccc(Cl)cc2)nc1CN1CCCC(C(=O)NCCc2ccccc2)C1` (stereo not drawn), the survival was 44% (active).

For `CCOC(=O)c1c(C)c(C(=O)NCCc2ccc(OC)cc2)c(C)n1C`, the survival was 99%.

For the molecule `Cc1ccccc1Nc1nc(N)c(C(=O)c2ccccc2Cl)s1`, the survival is 92%.

As for `Cc1ccc(C(=O)NCC(c2cccs2)S(=O)(=O)c2cccs2)cc1C` (stereo not drawn), the survival is 78%.

For `COc1ccc(OCC(=O)Nn2cnnc2)cc1`, the survival is 73%.

As for `Cc1ccc(NC(=O)CSc2nnc3scc(-c4ccccc4)n23)cc1`, the survival is 15% (active).

Regarding `COc1cc(CN(C(=O)c2ccccc2F)C2CCS(=O)(=O)C2)cc(OC)c1OC` (stereo not drawn), the survival is 46%.

On to `CC(C)c1ccc(NC(=O)CCNS(=O)(=O)c2cccc3nsnc23)cc1`, for which the survival is 50%.

Take `CC(C)Oc1ccc(C2CC(=O)N(C)C2=O)cc1` (stereo not drawn): the survival was 82%.

On to `CCS(=O)(=O)Nc1ccc2[nH]c(=O)[nH]c2c1`, for which the survival was 88%.

As for `O=[N+]([O-])c1ccc(C(c2sc3nc(-c4ccco4)nn3c2O)N2CCN(c3cccc(Cl)c3)CC2)cc1` (stereo not drawn), the survival is 47% (active).

In the case of `CC(=O)Nc1cc(-c2nc3cc(Cl)ccc3o2)ccc1C`, the survival was 51%.

For the molecule `CCOc1ccc(S(=O)(=O)N(CC(=O)Nc2ccc3c(c2)OCO3)c2ccc(C)cc2)cc1`, the survival is 50%.

For `COc1ccccc1N1CCN(C(=O)c2c(C)oc3ncn(CC(C)C)c(=O)c23)CC1`, the survival is 76%.

Regarding `CC1CCN(S(=O)(=O)c2ccc3c(c2)N(CC(=O)NCC(C)c2ccccc2)C(=O)CO3)CC1` (stereo not drawn), the survival was 64%.

Turning to `COc1ccccc1C(OC(=O)c1ccco1)C(=O)NCC1CCCO1` (stereo not drawn), the survival was 85%.

Take `CCC1(C)Cc2c(sc3nc(SC)n(-c4ccc(C)cc4)c(=O)c23)CO1` (stereo not drawn): the survival is 33% (active).

For the molecule `Cc1ccc2c(=O)c(C(=O)c3cccc(Cl)c3)cn(CC(=O)Nc3ccc4c(c3)OCCO4)c2n1`, the survival is 80%.

On to `CCOc1ccc(Cn2c(CNS(=O)(=O)c3ccc([N+](=O)[O-])cc3)nc3cccnc32)cc1`, for which the survival is 94%.

The values above are taken from PubChem BioAssay AID463173 (ICCB-Longwood Screening Facility, Harvard Medical School, 2010).
